Compounds without any hit were thinned out: in the full panel of roughly 79,000, 15% have a hit. No stated cut-off is given here; in the data, active means growth inhibition above about 70%; inactive means the rest.
What was measured:
[1] = NCI Yeast Anticancer Drug Screen. Data for the rad50 strain (AID 155);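 further: 0% = growth of vehicle-only cultures of the same strain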; settings: S. cerevisiae rad50 strain growth inhibition; at 50.0 µM; active compounds read high
How it was run: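 A DNA repair-deficient yeast mutant serves as the test organism; compound-induced growth inhibition is calculated against vehicle-treated cells.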

[2] = NCI Yeast Anticancer Drug Screen. Data for the mec2-1 strain (AID 157); settings: S. cerevisiae mec2-1 strain, at 50.0 µM, active compounds read high
How it was run: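 Growth inhibition is read against vehicle-treated controls after compound exposure of the mec2-1 yeast strain, which is defective in DNA damage repair or cell cycle control.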

[3] = NCI Yeast Anticancer Drug Screen. Data for the sgs1 mgt1 strain (AID 161);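 further: 0% = growth of cultures given vehicle only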; settings: S. cerevisiae sgs1 mgt1 strain, at 50.0 µM, active compounds read high
How it was run: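 Growth of a repair-deficient yeast mutant was monitored after compound treatment and expressed as inhibition relative to vehicle-treated cultures.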

[4] = NCI Yeast Anticancer Drug Screen. Data for the cln2 rad14 strain (AID 165);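 further: 0% = growth equal to vehicle treated cultures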; settings: S. cerevisiae cln2 rad14 strain, at 50.0 µM, active compounds read high
How it was run: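 Growth inhibition, relative to vehicle-treated controls, is the read-out. The test organism is a yeast strain with defined genetic alterations, cln2 rad14.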

[5] = NCI Yeast Anticancer Drug Screen. Data for the bub3 strain (AID 167); settings: S. cerevisiae bub3 mutant strain, at 50.0 µM, active compounds read high
How it was run: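 Inhibition values come from growth of compound-treated mutant yeast normalised to vehicle-treated controls.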

[6] = NCI Yeast Anticancer Drug Screen. Data for the mlh1 rad18 strain (AID 175); settings: S. cerevisiae mlh1 rad18 strain growth inhibition; at 50.0 µM; active compounds read high
How it was run: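 Cells of a genetically altered yeast strain, deficient in DNA damage repair, were treated with compound. Their growth was then compared with that of vehicle-treated cultures to give inhibition.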

Measured: growth inhibition

NC1=NOC(=O)C1c1ccccc1 (stereo not given)
inactive: [1] -19.1% | [2] -45.3% | [3] -10.2% | [4] 2.55% | [5] -9.5% | [6] -19.8%

C=C1c2nc3ccccc3n2C=C(c2ccc(Cl)cc2)N1c1ccccc1
inactive: [1] -4.65% | [2] 23.4% | [3] -10.7% | [4] 9.7% | [5] -1.6% | [6] 33.5%

O=c1[nH]c(-c2ccccc2N=NN2CCCCC2)nc2ccccc12
inactive: [1] -4.05% | [2] -2.35% | [3] -2.6% | [4] -11.8% | [5] -4.45% | [6] 1.8%

C/C(=N\NC(=S)Nc1ccc(S(=O)(=O)O)cc1)c1ccccn1
inactive: [1] 21.3% | [2] 18.4% | [3] 34.5% | [4] 19.1% | [5] 33.2% | [6] 50.5%

O=[N+]([O-])c1ccc(C2=NN(c3ccccc3)C(c3ccccc3)C2)cc1 (stereo not given)
inactive: [1] 8% | [2] 3.1% | [3] 0.5% | [4] -5.9% | [5] 8.85% | [6] 4%

CC(=O)Nc1ccc2c(c1)CCCC2
inactive: [1] 5.75% | [2] -4.45% | [3] -0.8% | [4] -71.6% | [5] -2.95% | [6] -16.4%

COc1cc(C(=O)O)c([N+](=O)[O-])c(OC)c1OC
inactive: [1] -12.3% | [2] -6.35% | [3] -18.1% | [4] -11.2% | [5] -29.9% | [6] -7.5%

COc1ccc(NC(=O)CC(=O)N2N=C(N(CCC#N)c3ccccc3Cl)CC2c2ccccc2)cc1 (stereo not given)
inactive: [1] -13.4% | [2] -23.6% | [3] -1% | [4] 10.7% | [5] -4.55% | [6] -28.9%

N#Cc1ccccc1Br
inactive: [1] 21.4% | [2] -19.8% | [3] 21.1% | [4] 11.8% | [5] 11.8% | [6] 29.8%

CC(=O)OCC(C)(C(N)=O)c1ccccc1 (stereo not given)
inactive: [1] -36.9% | [2] -9.15% | [3] -5.5% | [4] -32% | [5] -5.9% | [6] 1.85%

Fc1ccc(Nc2cc(F)cc(F)c2)cc1
inactive: [1] 22.7% | [2] 8.45% | [3] 17.4% | [4] 3.2% | [5] 10.6% | [6] 11.1%

CC1(C)C(C(=O)/C=C2\Nc3ccccc3C2(C)C)=Nc2ccccc21
inactive: [1] -19.5% | [2] -5.65% | [3] -2.05% | [4] -26.7% | [5] -29.4% | [6] -7.85%

O=C(O)c1nnn(Cc2ccccc2)c1C(=O)O
inactive: [1] 7.75% | [2] -6% | [3] -17.6% | [4] 2.35% | [5] 15.8% | [6] 20%

Cc1nc2ccccc2nc1CCC(=O)O
inactive: [1] -22.9% | [2] 4.25% | [3] -17.4% | [4] -23.6% | [5] -11.2% | [6] -6.65%

CCOP(=O)(OCC)/C(=C\n1ccc(=O)[nH]c1=S)C(=O)OC
inactive: [1] -54.8% | [2] -54% | [3] -27.4% | [4] -8.6% | [5] -28% | [6] -53.5%

Nc1ncnc2c1cnn2-c1ccc(Cl)cc1
inactive: [1] 42% | [2] 9.15% | [3] 62.6% | [4] -7.2% | [5] 23.8% | [6] 48%

C[N+](C)(C)CCC(=O)CC[N+](C)(C)C
inactive: [1] 16.2% | [2] -2.2% | [3] 0.5% | [4] -24.4% | [5] 32.6% | [6] 40.9%

CN/N=C(\C)CC(=O)Nc1cccc(Cl)c1C
inactive: [1] -13.7% | [2] -17.6% | [3] -1.15% | [4] 17.2% | [5] -15% | [6] 1.9%

Cc1c(C)c2ccc(OCC(O)COC(C)C)c(C)c2oc1=O (stereo not given)
inactive: [1] -10.7% | [2] -5.5% | [3] -2.15% | [4] -5.95% | [5] -1.95% | [6] -29.6%

CC(=O)C1C(=O)C(=O)N(c2ccc(S(N)(=O)=O)cc2)C1=O (stereo not given)
inactive: [1] -37.3% | [2] 1.3% | [3] 7.6% | [4] -32.7% | [5] -14.2% | [6] 8.05%
